# From PubChem BioAssay (Tox21)
# Records with an inconclusive call do not appear. Where a call stands in place of a potency, no number is given. Activity calls are given as the source filed them. Unless noted, the call rests on the fitted dose curve; in most records, active means well fitted curve in the direction sought with a large enough effect in the repeat runs; inconclusive means weak or mixed curves; inactive means no such curve, though single readings can be large; an effect the other way counts as inactive or inconclusive.
# Experiments:
# [1] = qHTS assay to identify small molecule antagonists of the glucocorticoid receptor (GR) signaling pathway - cell viability counter screen (AID 720693); further: nearly all actives have a fitted effect of over 55% in size
# [2] = qHTS assay for identifying genotoxic compounds that show differential cytotoxicity against isogenic chicken DT40 cell lines with known DNA damage response pathways - wild type cell line (AID 743012); further: nearly all actives have a fitted effect of over 60% in size; further: potency means the concentration at half of the fitted maximal effect
# Summary of the method: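 Using parental DT40 (300 cells/well), compounds delivered in DMSO incubate 40 h at 37 C/5% CO2. CellTiter-Glo reagent then stands 30 min at room temperature, and luminescence gives cell viability.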
# [3] = qHTS assay for identifying genotoxic compounds that show differential cytotoxicity against isogenic chicken DT40 cell lines with known DNA damage response pathways - Rev3 mutant cell line (AID 743014); further: nearly all actives have a fitted effect of over 55% in size; further: potency means the concentration at half of the fitted maximal effect
# [4] = qHTS assay for identifying genotoxic compounds that show differential cytotoxicity against isogenic chicken DT40 cell lines with known DNA damage response pathways - Rad54/Ku70 mutant cell line (AID 743015); further: nearly all actives have a fitted effect of over 60% in size; further: potency means the concentration at half of the fitted maximal effect
# [5] = qHTS assay to identify small molecule antagonists of the androgen receptor (AR) signaling pathway - cell viability counter screen (AID 743033; further: nearly all actives have a fitted effect of over 45% in size)
# [6] = target: Androgen receptor (Homo sapiens) (UniProt P10275); test: qHTS assay to identify small molecule agonists of the androgen receptor (AR) signaling pathway (AID 743036; active means well fitted activation curve with a large enough effect in the signal ratio in the repeat runs, with a control signal flat, not every such curve was filed as active; the % refers to the signal ratio)
# Sequence of Androgen receptor (Homo sapiens) (P10275 whole entry, looked up): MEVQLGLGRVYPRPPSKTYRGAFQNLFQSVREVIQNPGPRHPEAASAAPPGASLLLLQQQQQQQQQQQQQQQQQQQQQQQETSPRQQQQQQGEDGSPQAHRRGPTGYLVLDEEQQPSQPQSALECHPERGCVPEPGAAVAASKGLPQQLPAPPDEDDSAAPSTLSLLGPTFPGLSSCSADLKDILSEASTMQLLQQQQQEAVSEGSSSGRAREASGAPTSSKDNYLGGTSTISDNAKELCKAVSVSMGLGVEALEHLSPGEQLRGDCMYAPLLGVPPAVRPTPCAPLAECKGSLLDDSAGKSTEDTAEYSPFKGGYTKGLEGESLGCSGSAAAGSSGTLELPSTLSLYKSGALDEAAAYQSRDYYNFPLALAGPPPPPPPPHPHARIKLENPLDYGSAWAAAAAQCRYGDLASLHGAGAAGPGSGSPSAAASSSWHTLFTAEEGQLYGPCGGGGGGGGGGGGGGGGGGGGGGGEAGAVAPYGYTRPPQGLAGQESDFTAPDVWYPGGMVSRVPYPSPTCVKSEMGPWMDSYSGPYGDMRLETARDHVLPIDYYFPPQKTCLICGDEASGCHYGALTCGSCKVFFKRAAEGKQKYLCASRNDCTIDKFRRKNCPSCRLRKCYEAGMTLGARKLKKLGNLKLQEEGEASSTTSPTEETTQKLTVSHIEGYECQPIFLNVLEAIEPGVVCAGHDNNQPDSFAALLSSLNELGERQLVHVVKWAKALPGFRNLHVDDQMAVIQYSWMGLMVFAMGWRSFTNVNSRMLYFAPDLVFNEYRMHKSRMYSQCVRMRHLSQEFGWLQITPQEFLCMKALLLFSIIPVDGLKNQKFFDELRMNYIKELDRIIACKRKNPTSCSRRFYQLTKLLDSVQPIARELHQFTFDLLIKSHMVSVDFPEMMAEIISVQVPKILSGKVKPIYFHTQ
# Summary of the method: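 Cell-based FRET reporter assay: HEK293 line with a UAS-beta-lactamase construct, compounds added in DMSO, 16 h exposure at 37C, then 2 h substrate step at room temperature and fluorescence intensity read.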
# [7] = target: Androgen receptor (Homo sapiens) (UniProt P10275); test: qHTS assay to identify small molecule agonists of the androgen receptor (AR) signaling pathway using the MDA cell line (AID 743040; further: nearly all actives have a fitted effect of over 20% in size)
# Summary of the method: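 Luminescence from ONE-Glo, read after 30 min at room temperature, reflects MMTV-driven luciferase in MDA-kb2 cells (AR- and GR-responsive). Treatment lasted 16 h at 37C, 0% CO2.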
# [8] = qHTS assay to identify small molecule antagonists of the androgen receptor (AR) signaling pathway using the MDA cell line - cell viability counter screen (AID 743041; further: nearly all actives have a fitted effect of over 45% in size)
# Summary of the method: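 Viability counter screen run alongside the AR antagonist reporter: cells seeded 5 h before compound, R1881 added, 16 h incubation at 37C without CO2, fluorescent CellTiter-Fluor signal quantified.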
# [9] = target: Androgen receptor (Homo sapiens) (UniProt P10275); test: qHTS assay to identify small molecule antagonists of the androgen receptor (AR) signaling pathway using the MDA cell line (AID 743042; further: nearly all actives have a fitted effect of over 55% in size)
# Summary of the method: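 MDA-kb2 cells (human breast carcinoma, stably carrying an MMTV-luciferase reporter responsive to AR and GR) were plated at 3,000 cells/well and preincubated 5 hr at 37C, then given compound plus R1881 agonist for 16 h. ONE-Glo luminescence was read.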
# [10] = qHTS assay to identify small molecule antagonists of the thyroid receptor (TR) signaling pathway - cell viability counter screen (AID 743064); further: nearly all actives have a fitted effect of over 50% in size
# Summary of the method: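 In rat pituitary GH3.TRE-Luc reporter cells co-exposed to compound and 1 nM T3 for 23.5 h, cytotoxicity was assessed with CellTiter-Fluor in the same wells, read by fluorescence.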
# [11] = qHTS assay to identify small molecule antagonists of the thyroid receptor (TR) signaling pathway (AID 743065); further: nearly all actives have a fitted effect of over 55% in size; further: potency means the concentration at half of the fitted maximal effect
# Summary of the method: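 GH3.TRE-Luc rat pituitary cells carrying two TR response elements driving luciferase were plated for 4 h, given compound plus 1 nM T3 (final), and incubated 23.5 h at 37 C. ONE-Glo luminescence measured reporter inhibition; CellTiter-Fluor fluorescence tracked cytotoxicity.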
# [12] = test system: thyroid hormone receptor (rat, GH3 cells); test: qHTS assay to identify small molecule agonists of the thyroid receptor (TR) signaling pathway (AID 743066; calls by dose curve)
# [13] = qHTS assay to identify small molecule antagonists of the estrogen receptor alpha (ER-alpha) signaling pathway - cell viability counter screen (AID 743074; calls by dose curve;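 further: HEK293 cells carrying ER-alpha-UAS-bla reporter stimulated with 17beta-estradiol; nearly all actives have a fitted effect of over 45% in size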)
# [14] = target: Estrogen receptor (Homo sapiens) (UniProt P03372); test: qHTS assay to identify small molecule agonists of the estrogen receptor alpha (ER-alpha) signaling pathway (AID 743075; calls by dose curve;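 further: HEK293 GripTite cells with ER-alpha and UAS-driven beta-lactamase reporter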)
# Sequence of Estrogen receptor (Homo sapiens) (P03372 whole entry, looked up): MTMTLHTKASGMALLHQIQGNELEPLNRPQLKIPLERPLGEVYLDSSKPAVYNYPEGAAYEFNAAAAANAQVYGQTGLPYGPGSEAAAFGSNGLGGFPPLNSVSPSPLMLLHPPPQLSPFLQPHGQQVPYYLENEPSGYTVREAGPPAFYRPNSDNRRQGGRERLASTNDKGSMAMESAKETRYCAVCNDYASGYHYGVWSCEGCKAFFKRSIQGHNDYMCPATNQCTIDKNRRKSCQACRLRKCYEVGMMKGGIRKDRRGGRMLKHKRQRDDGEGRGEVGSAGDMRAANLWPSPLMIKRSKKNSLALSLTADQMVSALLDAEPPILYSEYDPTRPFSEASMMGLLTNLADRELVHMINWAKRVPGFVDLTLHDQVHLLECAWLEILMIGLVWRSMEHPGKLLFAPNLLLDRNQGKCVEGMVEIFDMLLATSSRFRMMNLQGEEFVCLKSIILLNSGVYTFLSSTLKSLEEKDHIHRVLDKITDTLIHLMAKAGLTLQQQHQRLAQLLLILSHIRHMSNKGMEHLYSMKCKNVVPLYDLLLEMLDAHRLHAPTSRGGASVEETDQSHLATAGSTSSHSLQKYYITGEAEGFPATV
# [15] = qHTS assay to identify small molecule antagonists of the estrogen receptor alpha (ER-alpha) signaling pathway using the BG1 cell line (AID 743080; calls by dose curve;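 further: BG1 cells stimulated with 17beta-estradiol alongside compound; series mostly up to about 70 µM; nearly all actives have a fitted effect of over 25% in size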)
# Summary of the method: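 After 5 days in phenol-red-free 10% charcoal-stripped FBS medium, BG1-Luc-4E2 cells were seeded, left 24 h at 37 C, co-treated with compounds and 17beta-estradiol for 21.5 h, then assayed for viability and luciferase.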
# [16] = qHTS assay to identify small molecule antagonists of the estrogen receptor alpha (ER-alpha) signaling pathway using the BG1 cell line - cell viability counter screen (AID 743081);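 further: compound given together with 17beta-estradiol as the ER stimulus; series mostly up to about 70 µM; nearly all actives have a fitted effect of over 45% in size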
# Aromatase (Homo sapiens) = Aromatase (Homo sapiens) (UniProt P11511); test: qHTS assay to identify aromatase inhibitors (AID 743083)
# Sequence of Aromatase (Homo sapiens) (P11511 whole entry, looked up): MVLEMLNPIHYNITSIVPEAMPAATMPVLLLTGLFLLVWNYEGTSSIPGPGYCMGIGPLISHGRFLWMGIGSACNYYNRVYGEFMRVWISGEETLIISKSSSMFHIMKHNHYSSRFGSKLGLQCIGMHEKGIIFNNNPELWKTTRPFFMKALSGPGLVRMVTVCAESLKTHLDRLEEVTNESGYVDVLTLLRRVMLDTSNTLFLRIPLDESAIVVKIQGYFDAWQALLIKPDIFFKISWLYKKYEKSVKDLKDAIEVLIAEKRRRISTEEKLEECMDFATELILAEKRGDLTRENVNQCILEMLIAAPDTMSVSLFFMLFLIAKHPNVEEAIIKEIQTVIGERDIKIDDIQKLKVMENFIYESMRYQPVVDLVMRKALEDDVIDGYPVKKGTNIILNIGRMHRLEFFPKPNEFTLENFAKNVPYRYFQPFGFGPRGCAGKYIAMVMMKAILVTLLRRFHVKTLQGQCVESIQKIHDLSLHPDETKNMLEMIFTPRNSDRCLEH
# [17] = target: Estrogen receptor (Homo sapiens) (UniProt P03372); test: qHTS assay to identify small molecule antagonists of the estrogen receptor alpha (ER-alpha) signaling pathway (AID 743069; active means well fitted curve in the direction sought with a large enough effect in the signal ratio in the repeat runs, not every such curve was filed as active; the % refers to the signal ratio)
# Summary of the method: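 Estradiol-stimulated ER-alpha-UAS-bla HEK293 cells, 18 hr compound exposure at 37C. LiveBLAzer B/G substrate, 2 hr RT, fluorescence read.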
# [18] = target: Estrogen receptor (Homo sapiens) (UniProt P03372); test: qHTS assay to identify small molecule agonists of the estrogen receptor alpha (ER-alpha) signaling pathway using the BG1 cell line (AID 743079); further: nearly all actives have a fitted effect of over 20% in size; further: potency means the concentration at half of the fitted maximal effect
# [19] = target: Androgen receptor (Homo sapiens) (UniProt P10275); test: qHTS assay to identify small molecule antagonists of the androgen receptor (AR) signaling pathway (AID 743035; active means well fitted inhibition curve with a large enough effect in the signal ratio in the repeat runs, not every such curve was filed as active; the % refers to the signal ratio; further: potency means the concentration at half of the fitted maximal effect)
# Summary of the method: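 Using qHTS, AR-UAS-bla GripTite HEK293 cells received compound, then R1881, and were cultured 16 h at 37C/5% CO2 before a 2 h room-temperature LiveBLAzer B/G FRET substrate step and fluorescence measurement.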
Structure (SMILES),outcome [1],Potency [2],Potency [3],Potency [4],outcome [5],outcome [6],Potency [7],Potency [8],outcome [9],Potency [10],Potency [11],outcome [12],Potency [13],outcome [14],outcome [15],Potency [16],Potency (Aromatase (Homo sapiens)),Potency [17],Potency [18],Potency [19]
CC1=C2[C@H](/C=C(\C)C(=O)O)CC[C@@H](C)[C@H]2CC1,inactive,inactive,inactive,inactive,inactive,inactive,inactive,inactive,inactive,inactive,inactive,inactive,inactive,inactive,inactive,inactive,inactive,,,
FC(F)(F)C(Cl)(Cl)Cl,inactive,inactive,inactive,inactive,inactive,,,inactive,,inactive,inactive,inactive,inactive,inactive,inactive,inactive,inactive,inactive,inactive,
C=CCc1cc(OC)c(O)c(C(=O)NCCO)c1,inactive,inactive,inactive,inactive,inactive,,,inactive,,inactive,inactive,inactive,inactive,inactive,inactive,inactive,inactive,,inactive,
C[C@@H](N)C(=O)O,inactive,inactive,inactive,inactive,inactive,inactive,inactive,inactive,inactive,inactive,,inactive,inactive,,,inactive,inactive,,,
O=C1CCC(C2CCCCC2)CC1,inactive,inactive,inactive,inactive,inactive,,,inactive,,inactive,,inactive,,,,inactive,inactive,,,
CCCCCCCCCC/C=C/C#N,inactive,inactive,,inactive,inactive,,,inactive,,inactive,,inactive,inactive,inactive,inactive,inactive,inactive,inactive,inactive,
Cc1ccc(C=O)s1,inactive,inactive,inactive,inactive,inactive,,,inactive,,,,inactive,inactive,,,inactive,inactive,,,
OCc1ccccc1O,inactive,inactive,inactive,inactive,,,,inactive,,inactive,inactive,inactive,inactive,,,inactive,inactive,,,
CCN1CC(CCN2CCOCC2)C(c2ccccc2)(c2ccccc2)C1=O (stereo not given),inactive,inactive,,inactive,inactive,,,inactive,,inactive,inactive,inactive,inactive,,,inactive,inactive,,,
CO[C@@]1(NC(=O)CSCC#N)C(=O)N2C(C(=O)O)=C(CSc3nnnn3C)CS[C@@H]21,inactive,inactive,inactive,inactive,inactive,,,inactive,,,inactive,inactive,inactive,inactive,inactive,inactive,inactive,inactive,inactive,
O=C(O)c1cccc(Cl)c1Cl,inactive,inactive,inactive,inactive,inactive,,,inactive,,inactive,,,inactive,inactive,inactive,inactive,inactive,inactive,inactive,
CCOc1ccc2nc(N)sc2c1,inactive,inactive,,,inactive,,,inactive,,inactive,inactive,inactive,inactive,inactive,,inactive,inactive,inactive,4.29 µM (active),
CC/C=C\CCOC(=O)C(C)C,inactive,inactive,,inactive,inactive,,,inactive,,inactive,inactive,inactive,inactive,inactive,inactive,inactive,inactive,inactive,inactive,
CCOC(=O)C(Br)c1ccccc1 (stereo not given),inactive,inactive,,inactive,inactive,,,inactive,,inactive,inactive,inactive,inactive,inactive,inactive,inactive,inactive,,inactive,
CC(C)CCCCCCc1ccc(OCCOCCO)cc1,inactive,inactive,,,inactive,inactive,inactive,inactive,inactive,,inactive,inactive,inactive,inactive,inactive,inactive,,inactive,inactive,inactive
Cc1cc2nc(N)sc2cc1C,inactive,61.7 µM (active),55 µM (active),,inactive,,inactive,inactive,inactive,inactive,inactive,inactive,inactive,,,inactive,inactive,,,
CCCNC(C)C(=O)Nc1c(C)csc1C(=O)OC (stereo not given),inactive,inactive,,inactive,inactive,,,inactive,,inactive,,inactive,inactive,inactive,inactive,inactive,inactive,,inactive,
Cc1ccccc1C(=O)Nc1ccc(C(=O)N2CCCC(O)c3cc(Cl)ccc32)c(C)c1 (stereo not given),inactive,26.6 µM (active),,,inactive,,,inactive,,inactive,23.7 µM (active),inactive,inactive,,,,,,,
Cc1nc(-c2ccccn2)ncc1C(=O)Nn1cc(C)c2cc(F)ccc21,inactive,61.1 µM (active),61.1 µM (active),30.6 µM (active),,inactive,inactive,inactive,,inactive,inactive,inactive,inactive,inactive,,inactive,inactive,inactive,,49 µM (active)
